Only some compounds are listed: those with a hit (about 1.5% of all), similar ones and a draw of the others.
SARS 3CLpro inh: SARS-CoV 3CLpro protease inhibitors, primary screen, biochemical, quenched FRET; 0.14% of 290,000 active; Replicase polyprotein 1ab (Severe acute respiratory syndrome coronavirus), P0C6X7; inhibition, % at 6 µM; AID 1706, 2009; recombinant SARS-CoV 3CLpro, quenched FRET peptide cleavage; in the data active = inhibition above about 12%
RecA splice inh: Mtb RecA intein splicing inhibitors, primary screen, biochemical, fluorescence, HTS. 0.75% of 290,000 active. AID 2221, 2009. inhibition, % (test concentration not listed). cell-free RecA intein splicing. Protein RecA (Mycobacterium tuberculosis (strain ATCC 25618 / H37Rv)), P9WHJ3; in the data active = inhibition above about 30%;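 note: 0% = vehicle wells and 100% = reference inhibitor control wells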
VHR inh abs: VHR1 phosphatase inhibitors, primary screen, biochemical, absorbance, uHTS. 0.52% of 290,000 active. recombinant VHR phosphatase, pNPP absorbance. inhibition, % at 13.3 µM. Dual specificity protein phosphatase 3 (Homo sapiens), P51452; in the data active = inhibition above about 50%
Target sequence (P51452 whole entry, looked up): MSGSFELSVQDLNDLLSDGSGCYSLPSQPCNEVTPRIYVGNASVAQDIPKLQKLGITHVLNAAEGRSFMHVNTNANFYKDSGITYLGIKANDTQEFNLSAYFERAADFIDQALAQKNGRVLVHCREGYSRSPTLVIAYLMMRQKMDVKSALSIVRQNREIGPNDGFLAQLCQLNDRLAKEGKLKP
CCHF vOTU inh-1: CCHFV vOTU protease inhibitors, primary screen, biochemical, Pep-AMC substrate, fluorescence | Crimean-Congo hemorrhagic fever virus L polyprotein viral ovarian tumor (vOTU) protease … | inhibition, % at 11.5 µM | 0.55% of 370,000 active; note: 0% = vehicle wells with enzyme and 100% = no enzyme wells
CCHF vOTU inh-2: CCHFV vOTU protease inhibitors, confirmation, biochemical, Pep-AMC substrate, fluorescence. shares compounds with CCHF vOTU inh-1. Recombinant CCHFV vOTU. inhibition, % at 11.5 µM. 17% of 1,900 active. AID 686976, 2013
* hit, by the source's call; / = not tested or not shown. Cut-off read from the data, not from the text of the source, unless noted: active = inhibition above about 30%; inactive = the rest.

SMILES	SARS 3CLpro inh	RecA splice inh	VHR inh abs	CCHF vOTU inh-1	CCHF vOTU inh-2
COc1ccccc1N(/N=C1\Sc2ccccc2C1=O)C(C)=O	0	15	26	32*	5
O=C(Nc1ccccc1)C1Cc2c(-c3ccccc3Oc3ccccc3)ccnc2O1 (stereo not given)	/	/	/	3	/
CC(C)(c1ccccc1)c1ccc(OCCn2cnc3ccccc3c2=O)cc1	0	4	16	31*	4
COc1ccc(OC)c(NC(=O)CSc2nc(O)cc(=O)n2CC(C)C)c1	/	/	/	32*	-11
Cc1ccc(S(=O)(=O)NCCCN2CCCC2)cc1	-2	-1	18	12	/
N#Cc1nc(Cc2ccccc2)oc1NCc1cccnc1	-1	1	13	-13	/
Cc1cc(C)cc(N(CC(=O)Nc2ccc(C(F)(F)F)cc2)S(=O)(=O)c2c(C)[nH]c(=O)[nH]c2=O)c1	10	12	-31	33*	-13
CCOc1ccccc1NC(=O)COC(=O)c1ccccc1SCC(=O)N1CCCC1	/	-2	/	37*	-10
Cc1ccc(S(=O)(=O)/N=C2/NC(=O)/C(=C/c3cc([N+](=O)[O-])ccc3O)S2)cc1	7	-3	-4	43*	11
Cc1cc(C(=O)O)ccc1-n1c(C)cc(/C=C(/C#N)C(=O)Nc2ccccc2)c1C	1	1	-10	33*	-7
Cc1cc(C(=O)CSc2nncs2)c(C)n1Cc1ccco1	4	0	-15	-4	/
Cc1[nH][nH]c(=O)c1C(c1c(C)[nH][nH]c1=O)c1cn(Cc2cccc3ccccc23)c2ccccc12	5	/	21	48*	13
Cc1cc(/C=C(\C#N)C(=O)O)c(C)n1CCC(C)C	0	1	34	30*	4
NC(=O)C1CCN(C2=C(NS(=O)(=O)c3ccc(Br)cc3)C(=O)c3ccccc3C2=O)CC1	6	6	-24	39*	-2
COc1ccc(OC)c(/C=C2\SC(=S)N(NS(=O)(=O)c3ccc(C)cc3)C2=O)c1	2	0	/	33*	8
COc1cc(Cl)ccc1OC1(C)CCN(Cc2cccc(OC)c2OC)C1 (stereo not given)	/	/	/	-10	/
CCN1C(=O)C(C(=O)c2ccccc2)SC1=S (stereo not given)	2	2	9	/	/
COc1ccc(N2CCN(CCCNC(=O)C(=O)c3c(C)n(C)c4ccccc34)CC2)cc1	-5	-2	-9	7	/
CC(=O)[C@@H]1[C@@H](C(=O)c2ccccc2)[C@]2(C(=O)Nc3ccccc32)[C@H]2C=Cc3cc(F)ccc3N12	2	6	-8	-6	/
O=C(CN1C(=O)NC2(CCCc3ccccc32)C1=O)c1ccc(F)c(F)c1 (stereo not given)	/	/	/	3	/
O=[N+]([O-])c1ccc2nc(-[n+]3c(-c4ccccc4)cc(-c4ccccc4)cc3-c3ccccc3)[nH]c2c1	1	11	-4	/	/
CCOC(=O)/C=C1\CN(Cc2cc(OC)c(OC)c(OC)c2)S(=O)(=O)c2ccccc21	-1	3	28	5	/
O=C(COc1ccc(C(=O)NCCN2CCOCC2)cc1)Nc1cccc(C(F)(F)F)c1	/	0	/	-2	/
O=C(CSc1ncnc2c1oc1ccccc12)c1cccs1	5	-1	32	9	/
O=C(COc1ccc(Br)cc1)Nc1ccccc1C(=O)NC1CC1	/	-1	/	4	/
SMILES	SARS 3CLpro inh	RecA splice inh	VHR inh abs	CCHF vOTU inh-1	CCHF vOTU inh-2
CCC(C)(C)c1ccc(OCCCC[n+]2cccc(C)c2)c(C(C)(C)CC)c1	1	12	-20	40*	7
O=C(NC1CCCCC1)C(c1ccccc1F)N(C(=O)c1csnn1)C1CCCC1 (stereo not given)	-1	2	28	65*	-6
CCCCCCCCCCOC(=O)Cn1c(COc2ccc(Cl)cc2)[n+](C)c2ccccc21	5	-2	6	46*	56*
O=C(c1ccco1)[C@@H]1[C@@H]2C(=O)N(c3ccc(F)cc3)C(=O)[C@@H]2[C@H]2C=Cc3ccccc3N21	-2	/	8	14	/
COCCn1c(SCC(=O)NCC2CCCO2)nc2c(c1=O)SC(C)C2 (stereo not given)	-1	1	-9	32*	-10
Cn1c(CCn2ccccc2=O)nc2cc(NC(=O)COc3ccccc3)ccc21	-3	3	20	6	/
COc1ccc2c(c1)Cc1sc(NC(=O)c3ccco3)nc1-2	-13	/	-1	105*	-6
CCOc1cc(CNCc2ccc(C(=O)O)cc2)ccc1OC	1	-1	11	-14	/
CCCc1nc2ccccc2c(=O)n1CC(=O)c1ccccc1	4	1	10	4	/
COc1cccc(NP(=O)(Oc2ccccc2)Oc2ccccc2)c1	3	9	-21	30*	5
O=C(O)COc1ccccc1/C=N/NC(=O)Cc1csc(Nc2cccc(C(F)(F)F)c2)n1	5	9	4	32*	-2
COc1ccc(-n2c3nc4ccccc4nc3c3c(=N)oc(C)nc32)cc1	1	72*	2	69*	36*
C=CCC[C@@H](Cc1ccc(F)cc1)C(=O)OC[C@H](C)NC(=O)[C@@H](CC=C)CC(=O)N(CCO)Cc1ccccc1	/	/	/	32*	5
COC(=O)[C@]12C[C@H](CC(=O)NCCCCc3ccccc3)C(=O)N(Cc3ccccc3)C1=C[C@H](C1CCCC1)O[C@@H]2C	/	/	/	9	/
CC(C)C[C@H](NC(=O)c1[nH]cnc1C(=O)Nc1ccccc1)C(=O)OC(C)(C)C	/	-2	15	30*	16
Cc1nnc(N/N=C/c2cc(C)n(-c3ccc(F)cc3)c2C)n1N	-5	-6	4	99*	-9
OC(c1ccc(Cl)c(Cl)c1)c1ncc(-c2ccc(Cl)cc2)[nH]1 (stereo not given)	/	/	/	7	/
CCc1nnc(N/N=C/c2ccc(-c3ccc([N+](=O)[O-])cc3)o2)n1N	4	26	5	65*	4
C=CC[C@@H](CC(=O)N(CCO)Cc1ccccc1)C(=O)N[C@@H](COC(=O)[C@H](CC=C)CC(=O)OC(C)(C)C)Cc1c[nH]c2ccccc12	/	/	/	39*	15

Screening results: PubChem, several laboratories
